In PubChem BioAssay AID1851 (National Center for Advancing Translational Sciences (NCATS), 2009):
In all, about 16,000 compounds went through this assay and about 5,100 (32%) were called active. Roughly 25% stayed inconclusive and do not appear here. Calls follow the shape of the dose curve; as a rule, active = well fitted curve in the direction sought with a large enough effect; inconclusive = small, poorly fitted or top-dose-only effect, or effect the other way; inactive = no such curve, though single readings can be large or run the other way. The list shows a part of the results. Some structures have more than one record in an assay (separate samples or runs), and their calls can disagree.

Molecular target: Cytochrome P450 3A4 (Homo sapiens) (UniProt P08684)
Sequence (P08684 whole entry, looked up): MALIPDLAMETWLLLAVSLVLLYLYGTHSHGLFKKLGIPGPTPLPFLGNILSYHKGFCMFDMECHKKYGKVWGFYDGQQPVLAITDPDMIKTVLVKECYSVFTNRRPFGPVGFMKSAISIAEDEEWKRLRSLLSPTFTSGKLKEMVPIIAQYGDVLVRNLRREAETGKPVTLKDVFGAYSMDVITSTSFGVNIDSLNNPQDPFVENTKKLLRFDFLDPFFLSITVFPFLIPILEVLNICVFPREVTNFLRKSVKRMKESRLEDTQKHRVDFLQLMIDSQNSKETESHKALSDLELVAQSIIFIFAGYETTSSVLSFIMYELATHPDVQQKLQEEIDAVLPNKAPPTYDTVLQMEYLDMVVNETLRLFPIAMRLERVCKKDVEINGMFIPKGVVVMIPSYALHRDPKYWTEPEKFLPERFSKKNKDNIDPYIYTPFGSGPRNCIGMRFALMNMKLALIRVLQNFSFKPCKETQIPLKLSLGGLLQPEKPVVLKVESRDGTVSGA
Assay: Cytochrome panel assay with activity outcomes
Settings: recombinant CYP, pro-luciferin dealkylation, luminescence, p450-cyp3a4; series mostly up to 57.1 µM; activity, negative = inhibition: at the top concentration
% is scaled to controls: 0 for no effect and ±100 for the full control effect.

| Compound | activity, negative = inhibition | AC50 |
| --- | --- | --- |
| O=C(O)/C=C\c1ccc[c]([Sb](=[O])([OH])[OH])c1 | -2.48% [at 11.4 µM] (inactive) |  |
| Oc1ccc([C@H](O)[C@@H]2CCCCN2)cc1O | -7.28% [at 11.4 µM] (inactive) |  |
| c1ccc2c(c1)[I+]c1ccccc1-2 |  | 3.16 µM (active) |
| O=C(Oc1ccc([N+](=O)[O-])cc1)N1CCC(N2CCCCC2)CC1 | -28.2% (inactive) |  |
| COC(=O)CN1CN(c2ccccc2)C2(CCN(Cc3ccc4ccccc4c3)CC2)C1=O |  | 15.8 µM (active) |
| c1csc(CN2CCC3(CCNCC3)CC2)n1 | 1.58% (inactive) |  |
| Cn1cnc(CCN)c1 | -1.69% (inactive) |  |
| CCN1C[C@]2(C)CC[C@@H](O)[C@]34[C@@H]5CC6[C@@H](OC)C[C@@](O)([C@H]5[C@@H]6O)[C@@H](C[C@@H]23)[C@H]14 | -4.92% (inactive) |  |
| C[C@@H]1CC[C@@H]2N(C1)C[C@H]1[C@@](O)([C@H](O)C[C@]3(O)[C@H]4CC[C@H]5[C@]6(O)O[C@]4(C[C@]13O)[C@@]5(C)CC[C@@H]6O)[C@@]2(C)O | -1.62% [at 11.4 µM] (inactive) |  |
| CNCC/C=C\c1cccnc1 | -16.3% (inactive) |  |
| C[C@@H](Cc1cccc(C(F)(F)F)c1)NCCCc1ccccc1 |  | 5.01 µM (active) |
| CCN1CCC2(CC1)NC(CO)(CO)CO2 | inactive |  |
| C[C@@H](Cc1ccc(OCC(=O)O)cc1)NC[C@H](O)c1cccc(Cl)c1 |  | 25.1 µM (active) and inactive |
| O=C(N/N=C(\c1ccccc1)c1cccnc1)C(O)(c1ccccc1)c1ccccc1 |  | 7.94 µM (active) |
| COc1cc2c3cc1Oc1cc(ccc1O)C[C@@H]1c4c(cc(OC)c(O)c4Oc4cccc(c4)C[C@H]3N(C)CC2)CC[N+]1(C)C | -9.52% [at 25.6 µM] (inactive) |  |
| Cn1c(=O)c2[nH]cnc2n(C)c1=O | inactive |  |
| CNC(=O)OCC[N+](C)(C)C | -8.08% (inactive) |  |
| c1ccc(CCN2CCOCC2)nc1 | -6.24% [at 11.4 µM] (inactive) |  |
| C=C[C@H]1CN2CC[C@@H]1C[C@H]2[C@@H](O)c1ccnc2ccccc12 | inactive |  |
| CC(C)C[C@H](NP(=O)(O)O[C@@H]1O[C@@H](C)[C@@H](O)[C@@H](O)[C@H]1O)C(=O)N[C@@H](Cc1c[nH]c2ccccc12)C(=O)O | inactive |  |
| NC(N)=NS(=O)(=O)c1ccc(N)cc1 | -31.3% [at 25.6 µM] (inactive) |  |
| C[As+](C)(c1ccc(Br)c([N+](=O)[O-])c1)c1ccc(Br)c([N+](=O)[O-])c1.O=[N+]([O-])O | -4.86% [at 11.4 µM] (inactive) |  |
| Nc1nc(OCc2ccccc2)c2[nH]cnc2n1 |  | 7.94 µM (active) |
| O=C=Nc1ccc(Cc2ccc(N=C=O)cc2)cc1 (tested in a mixture with another compound) | 6.47% [at 11.4 µM] (inactive) |  |

| Compound | activity, negative = inhibition | AC50 |
| --- | --- | --- |
| CNC[C@H](O)c1ccc(O)c(OC)c1 | -5% [at 25.6 µM] (inactive) |  |
| CC[C@H]1CN2CCc3cc(OC)c(OC)cc3[C@H]2C[C@@H]1C[C@H]1NCCc2c1[nH]c1ccc(O)cc21 | -8.94% [at 11.4 µM] (inactive) |  |
| CC(=O)N1CC[N+](C)(C)CC1 | -9.17% (inactive) |  |
| CN1[C@@H](C[C@@H](O)c2ccccc2)CCC[C@@H]1C[C@H](O)c1ccccc1 | inactive |  |
| COc1ccc2cc1Oc1ccc(cc1)C[C@H]1c3cc(c(OC)cc3CCN1C)Oc1c(OC)c(OC)cc3c1[C@@H](C2)N(C)CC3 | -2.4% [at 11.4 µM] (inactive) |  |
| CC1=C2C(=O)[C@@H]3[C@@H](CC=C4C[C@@H](O)CC[C@@]43C)[C@H]2CC[C@@]12O[C@H]1C[C@H](C)CN[C@H]1[C@@H]2C | 7.7% [at 11.4 µM] (inactive) |  |
| CCCCCCC[n+]1ccc(-c2cc[n+](CCCCCCC)cc2)cc1 | -27.3% (inactive) |  |
| Cc1sc2c(c1C)C(c1ccc(C(C)(C)C)cc1)=NCC(=O)N2CC(=O)Nc1nccs1 |  | 7.94 µM (active) |
| CC1(C)N(O)C(c2ccc(C(=O)O)cc2)=[N+]([O-])C1(C)C | -3.6% (inactive) |  |
| CCOC(=O)c1ncn2c1[C@H]1CCCN1C(=O)c1cc(OC)ccc1-2 | -16.2% (inactive) |  |
| CCS(=O)(=O)Nc1cccc(C(=C2CCCCC2)c2cnc[nH]2)c1 |  | 0.316 µM (active) |
| CC(=O)NBr | -3.28% (inactive) |  |
| CC(=O)O[C@H]1C[C@@H](O[C@@H]2[C@H](C)O[C@H](O[C@@H]3[C@H](C)O[C@H](O[C@@H]4CC[C@@]5(C)[C@@H](CC[C@]6(C)[C@]5(C)C[C@H](O)[C@]5(C)[C@@H](C7=CC(=O)OC7)CC[C@@]56O)C4)C[C@@H]3O)C[C@@H]2O)O[C@@H](C)[C@H]1O[C@H]1O[C@@H](CO)[C@@H](O)[C@@H](O)[C@@H]1O | -1.51% [at 25.6 µM] (inactive) |  |
| CCN1C[C@]2(COC(=O)c3ccccc3N3C(=O)C[C@H](C)C3=O)CC[C@H](OC)[C@@]34[C@@H]5C[C@H]6[C@H](OC)[C@H]5[C@](O)(C[C@@H]6OC)[C@@](O)([C@@H](OC)[C@@H]23)[C@@H]14 | -19.7% (inactive) |  |
| O=C1C=C2C=C[C@H]3C[C@@]2(O1)[C@H]1CCCCN31 | -13.1% [at 25.6 µM] (inactive) |  |
| COC1=C[C@H]2C3=C([C@H]2C1=O)[C@H](NC(C)=O)CCc1cc(OC)c(OC)c(OC)c13 | -5.01% [at 25.6 µM] (inactive) |  |
| CC(C)(C)c1cc(C=C(C#N)C#N)cc(C(C)(C)C)c1O |  | 3.16 µM (active) |
| CCn1c(O)c(C(c2ccccn2)c2c(O)n(CC)c(=S)[nH]c2=O)c(=O)[nH]c1=S | -18.3% (inactive) |  |
| FC(F)(F)c1nc2ccc(SSc3ccc4nc(C(F)(F)F)[nH]c4c3)cc2[nH]1 | 4.91% [at 11.4 µM] (inactive) |  |
| CC(C)[C@@H](C)/C=C\[C@@H](C)[C@@H]1CC[C@H]2C3=CC=C4C[C@@H](O)CC[C@]4(C)[C@H]3CC[C@]21C | 10.4% [at 11.4 µM] (inactive) |  |
| CC(=O)c1c(O)c(C)c(O)c(Cc2c(O)c3c(c(C(=O)/C=C\c4ccccc4)c2O)OC(C)(C)C=C3)c1O |  | 12.6 µM (active) |
| O=[N+]([O-])c1cc(-c2ccc([As](=O)(O)O)cc2)ccc1[As](=O)(O)O | 9.09% [at 11.4 µM] (inactive) |  |
| O=C(O)CC[N+](=O)[O-] | -3.73% (inactive) |  |
| CN1CCN(C(=O)O[C@@H]2c3nccnc3C(=O)N2c2ccc(Cl)cn2)CC1 | -19.1% (inactive) |  |

| Compound | activity, negative = inhibition | AC50 |
| --- | --- | --- |
| Clc1ccc(C(c2ccc(Cl)cc2)n2cc[n+](C[C@@H](OCc3ccc(Cl)cc3Cl)c3ccc(Cl)cc3Cl)c2)cc1 |  | 15.8 µM (active) |
| CC[C@@H](CO)NC(=O)[C@H]1C=C2c3cccc4c3c(cn4C)C[C@H]2N(C)C1 | -23.2% (inactive) |  |
| CC[N+](CC)(CC)CCOc1cccc(OCC[N+](CC)(CC)CC)c1OCC[N+](CC)(CC)CC | 2.58% [at 25.6 µM] (inactive) |  |
| C[C@@H]1OC=C2[C@@H](O)[C@H]3O[C@H]3C(=O)[C@@]23[C@H]1[C@H]1C2=C([C@@H](O)[C@H]4O[C@@H]4C2=O)[C@@H]3O[C@@H]1C | -18.6% [at 11.4 µM] (inactive) |  |
| CC1(C)CCC2=C(O1)c1ccccc1C(=O)C2=O |  | 15.8 µM (active) |
| O=C1OC(=O)[C@@H]2[C@@H]1[C@@H]1CC[C@H]2O1 | 7.25% (inactive) |  |
| C[C@@H]1O[C@@H](O[C@H]2C[C@@H](O)[C@]3(CO)[C@@H]4[C@@H](O)C[C@]5(C)[C@H](C6=CC(=O)OC6)CC[C@@]5(O)[C@H]4CC[C@@]3(O)C2)[C@H](O)[C@H](O)[C@@H]1O | -3.37% (inactive) |  |
| Cn1c(O)c(C(c2ccccn2)c2c(O)n(C)c(=S)[nH]c2=O)c(=O)[nH]c1=S | -8.62% (inactive) |  |
| c1ccc(CN2CCC3(CCNCC3)CC2)cc1 | -7.57% (inactive) |  |
| O=C(O)CS(=O)(=O)C(c1ccccc1)c1ccccc1 | 2.64% [at 11.4 µM] (inactive) |  |
| Nc1ncnc2c1ncn2[C@@H]1O[C@@H](COP(=O)(O)CP(=O)(O)OP(=O)(O)O)[C@H](O)[C@@H]1O | -7.46% (inactive) |  |
| CN(C)CCCNc1c2c(nc3ccc(Cl)cc13)CCCC2 | 0.971% [at 11.4 µM] (inactive) |  |
| CC(=O)N1CCC2(CC1)CC(=O)c1cc(OCC(=O)N3CCN(C)CC3)ccc1O2 | 11.2% (inactive) |  |
| CCC(COC(=O)NC)NC(=O)Oc1ccccc1 (stereo not given) | 13.4% (inactive) |  |
| CC(C)(C)NC[C@H](O)c1ccccc1Cl | -11.1% (inactive) |  |
| Cc1ccc(C2(c3ccc(C)c(O)c3C)CCN(C)CC2)c(C)c1O | -1.39% [at 11.4 µM] (inactive) |  |
| C[N+]1(C)[C@@H]2CC(OC(=O)[C@@H](CO)c3ccccc3)C[C@@H]1[C@H]1O[C@H]12 (stereo not given in full) | 2.59% [at 11.4 µM] (inactive) |  |
| N=C(N)n1cc(/C=N\N=C(N)N)cn1 | -16.6% [at 11.4 µM] (inactive) |  |
| C[C@@H](Cc1ccccc1)NCCC(c1ccccc1)c1ccccc1 | inactive |  |
| CC(C)C12CN3CC(C(C)C)(CN(C1)C3c1cccnc1)C2=O (stereo not given) |  | 2.24 µM (active) |
| NCCc1ccc(S(=O)(=O)F)cc1 | -11% (inactive) |  |
| CNC(=O)Oc1ccc2c(c1)[C@@]1(C)CCN(C)[C@@H]1N2C | -8.94% (inactive) |  |
| C1CCc2nnnn2CC1 | -7.33% (inactive) |  |
| COc1ccc2[nH]cc(C3=CCNCC3)c2c1 |  | 1.26 µM (active) |

| Compound | activity, negative = inhibition | AC50 |
| --- | --- | --- |
| O=C(O)[C@H]1C[C@@H]1[C@H](NP(=O)(c1ccccc1)c1ccccc1)c1ccccc1 | -25.2% (inactive) |  |
| N[C@@H]1C=CC=C(C(=O)O)C1 | -0.917% (inactive) |  |
| Cc1ccc2c(c1)N(CCC(=O)N1CCC3(CC1)OCCO3)C(=O)C(C)O2 (stereo not given) |  | 2 µM (active) |
| COC(=O)C1(C)C=C2C(=C(C)C(=O)C2C)CN1 (stereo not given) | -25% (inactive) |  |
| Cc1ccc(C(=O)C2C(=O)c3ccccc3C2=O)cc1 | -18.3% [at 11.4 µM] (inactive) |  |
| O=[N+]([O-])c1ccc(N2CCNCC2)cc1NCC1CCCO1 (stereo not given) | -16.8% (inactive) |  |
| CCSc1nnc(C(N)Cc2ccccc2)o1 (stereo not given) |  | 11.2 µM (active) |
| COc1ccc2c(c1)[C@]13CCCC[C@@H]1[C@H](C2)NCC3 |  | 15.8 µM (active) |
| CCCc1nc2ccccc2c(=O)n1-c1ccc(OC)cc1 |  | 15.8 µM (active) |
| c1cc2cc(c1)C[n+]1ccc(c3ccccc31)NCc1ccc(cc1)CNc1cc[n+](c3ccccc13)C2 | 11.2% (inactive) |  |
| O=C(O)C[O][Sb][O]CC(=O)O | -1.8% [at 11.4 µM] (inactive) |  |
| CN(C)CCN(C)CCc1ccc(Cl)c(Cl)c1 | -44.5% (inactive) |  |
| Oc1ccc(-c2nc(-c3ccc(F)cc3)c(-c3ccncc3)[nH]2)cc1 |  | 0.501 µM (active) |
| CN1[C@@H](CC(=O)c2ccccc2)CCC[C@@H]1C[C@@H](O)c1ccccc1 | -5.81% [at 25.6 µM] (inactive) |  |
| COc1ccc(CCNc2cc(-c3ccccc3)nc3ncnn23)cc1 |  | 5.62 µM (active) |
| COc1ccc(NC(=O)NC2CC3CCCC(C2)N3Cc2ccccc2)cc1 (stereo not given) | 16.8% (inactive) |  |
| CN1Cc2c(ccc3c2OCO3)[C@@H]2[C@@H](O)Cc3cc4c(cc3[C@@H]21)OCO4 |  | 5.01 µM (active) |
| COC(=O)[C@@H]1[C@@H]2C[C@H]3c4[nH]c5cc(OC)ccc5c4CCN3C[C@@H]2C[C@H](OC(=O)/C=C\c2cc(OC)c(OC)c(OC)c2)[C@H]1OC | -25.6% [at 25.6 µM] (inactive) |  |
| N#Cc1ccc(CN2CC[C@@]3(CCCN(C(=O)Oc4ccccc4)C3)C2)cc1 |  | 7.94 µM (active) |
| NC(=O)COc1c(F)cc(SCCNS(=O)(=O)c2ccccc2)cc1F |  | 12.6 µM (active) |
| c1ccc(C2CC2)c(OCC2=NCCN2)c1 | inactive |  |
| Nc1nc(N)c(N=Nc2ccc([As](=O)(O)O)c(O)c2)c(N)n1 | 7% [at 11.4 µM] (inactive) |  |
| c1ccc2nc(N3CCNCC3)ccc2c1 | inactive |  |
